One experiment relates to ICS. The experiment in a line: qHTS profiling for inhibitors of Plasmodium falciparum proliferation (AID 504749). Note: potency is the fitted concentration of half-maximal effect. The settings on record: P. falciparum in erythrocytes, SYBR Green DNA, 72 h; series mostly up to 28.7 µM. The essentials: (§1)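 Infected RBCs, 0.3% parasitemia/2.5% Hct final; cpd 72 h, 37 C, 5% CO2; lysis buffer with saponin/triton/SYBR Green I, o/n RT dark; FI 485/535; norm. to artemisinin (0.29 uM) and DMSO.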
Background: Quantitative high-throughput screening tests each substance at several concentrations.

The next experiment has as its system JCK. The description is as above. The settings on record: P. falciparum in erythrocytes, SYBR Green DNA, 72 h; series mostly up to 28.7 µM. An outline of the steps: as §1
The test system of a further experiment is N140. The experiment is described as above. The settings on record: P. falciparum in erythrocytes, SYBR Green DNA, 72 h; series mostly up to 28.7 µM. The essentials:
as §1

Another experiment deals with P93_24. The experiment is described as above. The settings on record: P. falciparum in erythrocytes, SYBR Green DNA, 72 h; series mostly up to 28.7 µM. An outline of the steps: as §1
Another experiment deals with P94_40. Described as above. The settings on record: P. falciparum in erythrocytes, SYBR Green DNA, 72 h; series mostly up to 28.7 µM. An outline of the steps:
as §1

The next experiment relates to PAD. The experiment is described as above. The settings on record: P. falciparum in erythrocytes, SYBR Green DNA, 72 h; series mostly up to 28.7 µM. An outline of the steps:
as §1

The subject of another experiment is PC15. The experiment is described as above. The settings on record: P. falciparum in erythrocytes, SYBR Green DNA, 72 h; series mostly up to 28.7 µM. An outline of the steps: as §1
A further experiment relates to PC26. The experiment is described as above. The settings on record: P. falciparum in erythrocytes, SYBR Green DNA, 72 h; series mostly up to 28.7 µM. An outline of the steps: as §1
The next experiment deals with PC49. Described as above. The settings on record: P. falciparum in erythrocytes, SYBR Green DNA, 72 h; series mostly up to 28.7 µM. The essentials:
as §1

A further experiment relates to SC27B. Described as above. The settings on record: P. falciparum in erythrocytes, SYBR Green DNA, 72 h; series mostly up to 28.7 µM. An outline of the steps: as §1
The subject of a further experiment is TAB109. The experiment is described as above. The settings on record: P. falciparum in erythrocytes, SYBR Green DNA, 72 h; series mostly up to 28.7 µM. The essentials:
as §1

A further experiment concerns TAB113. The experiment is described as above. The settings on record: P. falciparum in erythrocytes, SYBR Green DNA, 72 h; series mostly up to 28.7 µM. The essentials:
as §1

A further experiment concerns TAB165. The experiment is described as above. The settings on record: P. falciparum in erythrocytes, SYBR Green DNA, 72 h; series mostly up to 28.7 µM. An outline of the steps: as §1
For the next experiment, the system named is W2. The experiment is described as above. The settings on record: P. falciparum in erythrocytes, SYBR Green DNA, 72 h; series mostly up to 28.7 µM. The essentials: as §1
For a further experiment, the system named is KB-3-1. The experiment in a line: Cytotoxic Profiling of Annotated Libraries Using Quantitative High-Throughput Screening (AID 1296008). Note: % is set by controls: 0 for no effect and ±100 for the full control effect. The settings on record: Five cell lines viability, CellTiter-Glo ATP luminescence, 48-72 h; max response: stronger effect = lower value. The essentials:
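Cytotoxicity was measured as CellTiter-Glo ATP luminescence, read after 10 min at room temperature. Compound treatment of the cells lasted 48 or 72 hr at 37 degrees Celsius in a qHTS format.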

Results filed as inconclusive are left out. Unmarked numbers belong to inactive results. Calls of active or inactive are those of the source. Calls come from the whole dose curve; as a rule, active = well fitted inhibition curve with a large enough effect; inconclusive = small, poorly fitted or top-dose-only effect; inactive = flat fitted curve, though single readings scatter.
Note: nearly all actives have a fitted effect of over 60% in size.

Turning to `CC(=O)[O][Al][O]C(C)=O`, the Potency result with ICS, in the experiment with JCK, in the experiment with N140, in the experiment with P93_24, with P94_40 and in the experiment on PAD was “inactive” each time. Further, the Potency entry with PC15, in the experiment on PC26, in the experiment on PC49, in the experiment on SC27B, in the experiment on TAB109 and in the experiment with TAB113 was “inactive” throughout. The Potency result in the experiment with TAB165 and in the experiment with W2 was “inactive” in each case. Further, in the experiment with KB-3-1, the max response is -5.29%.

As for `Cc1cccc(C)c1NC(=O)NC1=CCCN1C`, the Potency entry with ICS, in the experiment with JCK, with N140, in the experiment with P93_24, with P94_40 and in the experiment with PAD was “inactive” in each case. Besides, the Potency result in the experiment on PC15, with PC26, in the experiment with PC49, with SC27B, with TAB109 and in the experiment on TAB113 was “inactive” in each case. Moreover, the Potency result in the experiment with TAB165 and in the experiment with W2 was “inactive” throughout. Further, the max response in the experiment with KB-3-1 is -2.58%.

As for `CCCOc1cc(N)ccc1C(=O)OCCN(CC)CC`, the Potency result in the experiment on ICS, in the experiment on JCK, in the experiment on N140, in the experiment on P93_24, in the experiment on P94_40 and in the experiment with PAD was “inactive” each time. Moreover, the Potency entry in the experiment with PC15, with PC26, in the experiment with PC49, in the experiment with SC27B, in the experiment on TAB109 and in the experiment with TAB113 was “inactive” in each case. For the same compound, the Potency entry in the experiment with TAB165 and in the experiment with W2 was “inactive” each time. In addition, in the experiment with KB-3-1, the max response is -11.4%.

As to `Cc1ccc(S(=O)(=O)O)cc1C`, the Potency entry with ICS, with JCK, with N140, in the experiment on P93_24, in the experiment on P94_40 and with PAD was “inactive” throughout. The Potency result in the experiment with PC15, in the experiment with PC26, in the experiment with PC49, with SC27B, with TAB109 and in the experiment with TAB113 was “inactive” in each case. The Potency result in the experiment with TAB165 and with W2 was “inactive” each time. Also, the max response in the experiment with KB-3-1 is 7.06%.

For `CC(=O)NCCCS(=O)(=O)O`, the Potency result in the experiment on ICS, with JCK, with N140, in the experiment with P93_24, with P94_40 and with PAD was “inactive” throughout. Also, the Potency entry with PC15, in the experiment on PC26, in the experiment on PC49, in the experiment with SC27B, in the experiment on TAB109 and with TAB113 was “inactive” each time. Besides, the Potency result with TAB165 and in the experiment with W2 was “inactive” in each case. Besides, in the experiment on KB-3-1, the max response is 14.2%.

For `C=CC(=O)O`, the Potency entry with ICS, in the experiment with JCK, in the experiment on N140, in the experiment on P93_24, with P94_40 and in the experiment with PAD was “inactive” in each case. Moreover, the Potency entry with PC15, in the experiment on PC26, with PC49, with SC27B, in the experiment with TAB109 and in the experiment with TAB113 was “inactive” each time. Besides, the Potency result with TAB165 and in the experiment with W2 was “inactive” in each case. The max response with KB-3-1 was -9.21%.

Regarding `C=CC[C@@H]1/C=C(\C)C[C@H](C)C[C@H](OC)[C@H]2O[C@@](O)(C(=O)C(=O)N3CCCC[C@H]3C(=O)O[C@H](/C(C)=C/[C@@H]3CC[C@@H](O)[C@H](OC)C3)[C@H](C)[C@@H](O)CC1=O)[C@H](C)C[C@@H]2OC`, the Potency with ICS was 447 nM (active); in the experiment on JCK it was 3980 nM (active); with N140, 891 nM (active); in the experiment with P93_24 it was 2000 nM (active); in the experiment on P94_40, 2000 nM (active); with PAD, 1410 nM (active). The Potency in the experiment on PC15 is 2240 nM (active); in the experiment on PC26, 1690 nM (active); with PC49, 2000 nM (active); with SC27B it was 1780 nM (active); with TAB109 it was 2000 nM (active); in the experiment on TAB113, 1780 nM (active). Moreover, the Potency in the experiment with TAB165 was 1410 nM (active); with W2, 338 nM (active). In the experiment with KB-3-1, the max response is 2.3%.

On to `Oc1cc(O)cc(O)c1`, for which the Potency entry with ICS, in the experiment on JCK, in the experiment on N140, in the experiment with P93_24, with P94_40 and in the experiment on PAD was “inactive” in each case. The Potency result with PC15, in the experiment with PC26, in the experiment with PC49, with SC27B, with TAB109 and in the experiment on TAB113 was “inactive” in each case. In addition, the Potency result in the experiment on TAB165 and in the experiment on W2 was “inactive” throughout. Also, the max response in the experiment on KB-3-1 is 3%.

For the compound `CC(C)(C)c1ccc2c(S(=O)(=O)O)c(C(C)(C)C)ccc2c1`, the Potency entry in the experiment on ICS, in the experiment on JCK, in the experiment with N140, in the experiment on P93_24, with P94_40 and with PAD was “inactive” each time. Further, the Potency entry in the experiment with PC15, in the experiment with PC26, with PC49, in the experiment on SC27B, in the experiment with TAB109 and with TAB113 was “inactive” each time. The Potency result in the experiment with TAB165 and with W2 was “inactive” throughout. For the same compound, the max response with KB-3-1 was 3.96%.

Values taken from PubChem BioAssay (NCATS).
